Source: PubChem BioAssay
Rows were chosen to be rich in hits. Some 4.8% of all compounds tested hit in one or more screens of this group.
ALOX15 inhib: qHTS Assay for Inhibitors of 15-hLO (15-human lipoxygenase) | Polyunsaturated fatty acid lipoxygenase ALOX15 (Homo sapiens), P16050 | purified 15hLO-1, xylenol orange hydroperoxide absorbance | Potency, µM (doses to about 57.1 µM), for the others: top-dose activity change, negative = inhibition, hits mostly inhibitors | actives 1.4% (n = 74,000); also: % is scaled to controls: 0 for no effect and ±100 for the full control effect; nearly all actives have a fitted effect of over 55% in size
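Inhibition is scored from a chromogenic endpoint. After 15 min enzyme-compound contact, arachidonic acid (50 uM final) reacts 6 min with 40 nM 15hLO-1 at room temperature, then Fe-XO reagent is added for 30 min and absorbance ratio recorded.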
HEK293 cAMP cs: qHTS Assay for Agonists of the Thyroid Stimulating Hormone Receptor: Activators of Intracellular cAMP Concentrations in Parental HEK 293 | AID 938, 2007 | Potency, µM (top dose mostly 57.1 µM), for the others: at the highest dose activation, most hits filed as activators | parental HEK293 CNG cAMP sensor, membrane potential fluorescence | actives 2.5% (n = 73,000); also: % of control where 0% means no effect; nearly all actives have a fitted effect of over 55% in size
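Counterscreen for endogenous-receptor signalling: CNG-channel HEK 293 cells report cAMP rise by membrane depolarization. After 60 min dye equilibration with 100 uM RO 20-1724, compounds incubated 30 min before bottom-read fluorescence at 590 nm.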
Caspase-1 inhib: qHTS Assay for Allosteric/Competitive Inhibitors of Caspase-1; P29466; Caspase-1 enzyme, Ac-WEHD-AFC fluorogenic rate; Potency, µM (titrated, usually from 57.5 µM), for the others: top-dose activity change, negative = inhibition, most hits filed as inhibitors; actives 0.03% (n = 75,000); AID 900, 2007;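 also: plate controls were vehicle for no effect and no substrate for full effect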
ERK AVP inh: qHTS Assay for Inhibitors of the ERK Signaling Pathway using a Homogeneous Screening Assay; HEK293-V1b, vasopressin-stimulated pERK AlphaScreen; Potency, µM (top dose mostly 57.5 µM), for the others: at the top dose activity, negative = inhibition, hits mostly inhibitors; actives 0.99% (n = 72,000); AID 995, 2007; also: % is scaled to controls: 0 for no effect and ±100 for the full control effect; nearly all actives have a fitted effect of over 55% in size
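V1b-HEK293 cells; cpd 30 min 37C; 25 nM vasopressin 5 min; lyse 10 min; AlphaScreen beads 5 hr RT. Normalized to DMSO basal and 25 nM vasopressin; AC50 by Hill fit.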
TSHR ag: qHTS Assay for Agonists of the Thyroid Stimulating Hormone Receptor | Thyrotropin receptor (Homo sapiens), P16473 | HEK293-CNG-TSHR cells (CNG channel as cAMP sensor), membrane potential dye, cAMP | Potency, µM (titrated, usually from 57.1 µM), for inactives: at the highest dose activation, actives largely listed as activators | actives 0.48% (n = 73,000); active = well fitted activation curve with a large enough effect in the main read-out, with a control signal flat, not every such curve was filed as active; inconclusive = small, poorly fitted or top-dose-only effect, or a change in a side signal; inactive = no such curve, though single readings can be large or run the other way; % of control where 0% means no effect;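 also: the control signal comes from parental cells without the receptor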
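cAMP rise detected as CNG-channel membrane depolarization by fluorescent dye (emission 590 nm), 30 min after compound, following 60 min dye loading containing 100 uM RO 20-1724 at room temperature. Cells: TSHR/CNG HEK 293, with parental CNG HEK 293 as control.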
Casp7 inh: qHTS Assay for Allosteric/Competitive Inhibitors of Caspase-7; actives 0.02% (n = 75,000); P55210; recombinant caspase-7, Ac-DEVD-AFC fluorescence rate; Potency, µM (doses to about 57.5 µM), without a hit: top-dose activity change, negative = inhibition, most hits filed as inhibitors; active = well fitted inhibition curve with a large enough effect in the main read-out, with a control signal flat, not every such curve was filed as active; inconclusive = small, poorly fitted or top-dose-only effect, or a change in a side signal; also: % of control where 0% means no effect
Starred values were filed as active, the others as inactive; ? = inconclusive; · = not tested or not shown; ! = not confirmed by another sample; [ ] = another dose, or the depositor's remark. Unless noted, calls follow the shape of the dose curve; as a rule, active = well fitted curve in the direction sought with a large enough effect; inconclusive = small, poorly fitted or top-dose-only effect, or another doubt; inactive = no such curve, though single readings can be large; an effect the other way counts as inactive or inconclusive. Potency is read from the fitted curve at half-maximal effect.

SMILES	ALOX15 inhib	HEK293 cAMP cs	Caspase-1 inhib	ERK AVP inh	TSHR ag	Casp7 inh
O=c1c(-c2ccccc2)n[nH]c2ccccc12	-4%	11%	-4%	-4%	1%	-4%
CN(C)C=Nc1ncc2c3ccccc3n(CCN(C)C)c2c1C#N	10%	21%	-2%	-24%	-6%	-3%
CC(C)CC(c1nnnn1C(C)C)N1CCN(c2cccc(Cl)c2)CC1 (stereo not given)	11%	1µM*	0%	-7%	?	-2%
COc1ccc(N2CCN(Cc3nc4c(c(=O)n(C)c(=O)n4C)n3CCc3ccccc3)CC2)cc1	?	?	-1%	·	?	-2%
O=C(c1ccccc1OCc1ccccc1Br)N1CCN(c2ncccn2)CC1	?	16µM*	-3%	?	?	-5%
Cc1nn(-c2ccccc2)c(C)c1C(=O)OCC(=O)c1c(N)n(CC(C)C)c(=O)n(C)c1=O	9%	16µM*	-3%	?	?	-1%
CC1(Cc2cn(CCC#N)c3ccccc23)OCCO1	-26%	15%	-1%	-1%	16µM*	-2%
O=c1cc(-c2ccccc2)oc2cc(O)cc(O)c12	-13%[25.6 µM]	2%[25.6 µM]	1%	?	-3%[25.6 µM]	-3%
C=C1CCC(=O)C(C)CCC2C1CC2(C)C (stereo not given)	1%	·	-1%	6%	·	0%
Cc1ccc(-n2nc(C(=O)NCc3ccco3)c3c4ccccc4n(C)c3c2=O)cc1	-27%	4µM*	4%	-9%	?	6%
N#Cc1ccccc1-c1ccc2ncnc(NCc3cccs3)c2c1	?	16µM*	-4%	-26%	?	-5%
Cc1ccc(C(=O)CSc2nnc(CNc3nc(-c4ccccc4)cs3)n2C)cc1	?	15%	-3%	13µM*	24%	-7%
CNCCCCCCCCSc1nc(C(C)C)ccc1C(=O)c1cccs1	-6%[25.6 µM]	1%	-2%	-59%	23%	-1%
Cc1nc2cnc(N3CCN(C)CC3)nc2n(Cc2cccs2)c1=O	6%	?	-1%	-17%	?	-2%
CNC(=O)[C@]1(C)C[C@H]1[C@H](NC(=O)[C@]1(C)C[C@H]1[C@H](NC(=O)OCc1ccccc1)c1ccccc1)c1ccccc1	1%	21%	2%	31%	·	-2%
COC(=O)c1c(C)n(-c2ccc(OC)cc2)c2ccc(O)cc12	7.9µM*	4%	1%	25µM*	·	0%
O=C1OCC2=C1C(c1ccc3c(c1)OCO3)Sc1ccccc1N2 (stereo not given)	-27%	-1%	0%	20µM*	0%	-1%
CCOc1cccc(-c2nnc3sc(COc4ccc(C)cc4)nn23)c1	1%	25µM*	-2%	-27%	?	-1%
COc1ccc(NC(=O)c2cc(-c3ccc(C)o3)nc3ccccc23)cc1OC	32µM*	25µM*	-9%	-16%	?	-10%
O=c1cc(-c2ccc(O)cc2)oc2cc(O)cc(O)c12	5µM*!	1%	-1%	?	-10%	0%
O=C(CSc1nnc(-c2ccco2)n1Cc1ccccc1)OC1CCCCC1	-10%	4µM*	-2%	-22%	?	-17%
CCCC[C@@H]1C[C@H]1C(NC(=O)c1cccnc1)c1ccc(Cl)cc1 (stereo not given in full)	·	25µM*	-4%	?	?	-4%
CCN(C(=O)c1ccc(C(C)(C)C)cc1)c1nnc(Cn2nnc3ccccc32)s1	?	25µM*	-3%	?	?	-5%
CCn1c(SCC(=O)NCc2ccccc2)nc2ccccc2c1=O	5%	122%	-1%	7%	-4%	3%
CC(=O)c1c(O)cc(O)cc1O	-6%	·	-2%	-4%	·	-3%
SMILES	ALOX15 inhib	HEK293 cAMP cs	Caspase-1 inhib	ERK AVP inh	TSHR ag	Casp7 inh
c1ccc(Nc2nc(-c3ccc4c(c3)OCO4)nc3ccccc23)cc1	?	5%	-5%	16µM*	·	-7%
C=C[C@@](C)(O)CC[C@H]1[C@]2(C)CCCC(C)(C)[C@H]2CC[C@]1(C)O	·	-7%	·	·	·	·
O=C(CCCCCNc1nc(=S)[nH]c2ccccc12)N1CCN(c2ccccn2)CC1	-19%	-4%	1%	13µM*	2%	-4%
Cc1nc2c(C(=O)N3CCCCC3)cnn2c(C)c1Cc1ccccc1F	1%	?	2%	2%	?	-2%
CCOc1ccccc1NC(=O)C1CCN(S(=O)(=O)c2cccc3cccnc23)CC1	-6%	?	-2%	-8%	?	-2%
Cc1cccc(CNc2ncnc3ccc(-c4ccccc4C#N)cc23)c1	3%	25µM*	-4%	-20%	?	-2%
O=c1c(-c2ccc(Cl)cc2)nc2cnc(N3CCNCC3)nc2n1CCc1ccccc1	-6%	-5%	·	0%	0%	?
C=CC(=O)OCCOCCOC(=O)C=C	-3%	23%	-3%	9%	?	-1%
Cc1cc(C(=O)OCc2nnc(-c3ccccc3)o2)c(C)n1-c1ccccc1	-11%	13µM*	-6%	5%	?	-6%
CO[C@]1(C2=NCCN2)COc2ccccc2O1	2%[25.6 µM]	3%	1%	6%	2%	-1%
O=C(O)c1ccc(S(=O)(=O)N(Cl)Cl)cc1	-14%	22%	4%	5%	1%	3%
COc1ccc(N2CCN(c3nc(NCCc4ccc(OC)c(OC)c4)nc(OC)n3)CC2)cc1	-11%	?	-7%	16µM*	?	-13%
O=c1c2ccccc2nc(SCc2nnc(-c3ccccc3)o2)n1-c1ccc(F)cc1F	-11%	?	3%	?	?	-2%
CCN(CC)C(=O)Oc1ccc2c(=O)c(-c3ccc(OC)cc3)coc2c1	0%	?	-4%	?	?	-4%
CCN1C(=O)[C@H]2[C@H]3[C@H](O)[C@H](O)C/C(=N/NC(=O)OCc4ccc(OC)cc4)[C@H]3CC[C@@H]2C1=O	-27%[11.4 µM]	11%[11.4 µM]	2%[11.5 µM]	34%[11.5 µM]	1%[11.4 µM]	-1%[11.5 µM]
O=C(O)[C@@H](O)[C@@H](O)[C@H](O)C(=O)CO	1%[11.4 µM]	?	-1%[11.5 µM]	-1%[11.5 µM]	?	0%[11.5 µM]
CCCn1c(NC(=O)c2cccc(S(=O)(=O)N3CCCC3)c2)nc2ccccc21	0%	16µM*	-2%	?	?	-2%
COc1ccc(-n2c(=O)c(-c3ccc(F)cc3)nc3cnc(N4CCOCC4)nc32)cc1	-5%	28%	·	8%	0%	?
